Assay results as given in PubChem BioAssay.
Records with an inconclusive call do not appear. Active and inactive are the calls of the source.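 How the source made its calls, unless noted: active means normalized viability below 100% at a tested concentration; inactive means the rest.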

How the values were obtained:
[1] = growth inhibition of DIPG glioma cells, dose response, cell-based, SU-DIPG-XVII, MIPE5.0, CellTiter-Glo, qHTS (AID 1347060; cut-off not given, nearly all actives have AC50 up to about 26 µM;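 on AC50: cells exposed to compound for 48 hours before viability readout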); conditions: SU-DIPG-XVII viability, CellTiter-Glo ATP luminescence
[2] = growth inhibition of DIPG glioma cells, dose response, cell-based, JHH-DIPG-1, MIPE4.0, CellTiter-Glo, qHTS (AID 1347062; cut-off not given, nearly all actives have AC50 up to about 27 µM;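 on AC50: cells exposed to compound for two days before readout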); conditions: JHH-DIPG-1 viability, CellTiter-Glo ATP luminescence
[3] = growth inhibition of DIPG glioma cells, dose response, cell-based, SU-DIPG-IV, MIPE4.0, CellTiter-Glo, qHTS (AID 1347063; cut-off not given, nearly all actives have AC50 up to about 30 µM;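 further: compound exposure lasted 48 hours before the viability readout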); conditions: SU-DIPG-IV viability, CellTiter-Glo ATP luminescence
[4] = viability loss in pontine glioma line – cell-based, SU-DIPG-XXV, MIPE5.0, CellTiter-Glo, qHTS, dose response (AID 1347065; cut-off not given, nearly all actives have AC50 up to about 26 µM;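 further: cells exposed to compound for 48 hours before ATP readout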); conditions: CellTiter-Glo ATP luminescence
[5] = JHH-DIPG-1 glioma cell viability, MIPE5.0 library, CellTiter-Glo luminescence, qHTS (AID 1347067; cut-off not given, nearly all actives have AC50 up to about 26 µM;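 further: cells exposed to compound for 48 hours before readout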); conditions: JHH-DIPG-1 glioma viability, CellTiter-Glo ATP luminescence
[6] = sensitizers of A549 cells to miR-34 induction, primary screen, imaging, A549 dox-inducible miR-34, nuclei and caspase counts (AID 1347080;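 active means compounds whose cell count with miR-34 switched on is under 0.7 times the count with it off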); conditions: A549 miR-34 inducible, Hoechst nuclei count, 48 h
[7] = SU-DIPG-VI glioma cell viability, MIPE4.0 library, CellTiter-Glo luminescence, qHTS (AID 1347066; cut-off not given, nearly all actives have AC50 up to about 30 µM;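 further: cells exposed to compound for 48 hours before readout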); conditions: CellTiter-Glo ATP luminescence
[8] = SU-DIPG-XXV glioma cell viability, MIPE5.0 library, qHTS (AID 1347068; cut-off not given, nearly all actives have IC50 up to about 30 µM;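 on IC50: cells exposed to compound for 48 hours before viability readout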)
[9] = survival rescue of mitochondrial mutant cells in low glucose, primary screen, MELAS cybrids, Rieske KO mouse fibroblasts, CellTiter-Glo (AID 1508586;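 active means mean z-score across replicates of 1.96 or higher in either the MELAS or the Rieske mutant cell line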;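 further: z relative to plate mean and SD of compound and empty wells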)
[10] = modifiers of HSF1 nuclear foci, imaging, Selleck Cancer Library (AID 1347162; in the data active means plate-normalised HSF1 focus index below about 0.46); conditions: human cells, at 10 µM; SSMD: measured here: HSF1 foci SSMD mean; cell count: measured here: cell number; plate-normalised HSF1 focus index: stronger effect = lower value
[11] = ovarian cancer cell viability with rucaparib, profiling panel, oncology-focused library, rucaparib conditional (AID 1508598); conditions: patient-derived ovarian cancer cells, CellTiter-Glo viability, 144 h, stronger effect = lower value
[12] = growth inhibition of DIPG glioma cells, dose response, cell-based, SU-DIPG-XIII, MIPE5.0, CellTiter-Glo, qHTS (AID 1347064; cut-off not given, nearly all actives have AC50 up to about 23 µM;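 further: cells exposed to compound for 48 hours before the viability read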); conditions: SU-DIPG-XIII viability, CellTiter-Glo ATP luminescence
[13] = stronger effect = lower value, cell number ratio, induced over uninduced
[14] = measured here: relative caspase fold change +Dox/-Dox
[15] = measured here: total cells with miR-34 induction, stronger effect = lower value
[16] = measured here: total cells without miR-34 induction
[17] = MELAS cybrid survival, CellTiter-Glo 48 h, stronger effect = higher value
[18] = Rieske KO mouse fibroblast survival, CellTiter-Glo 72 h
[19] = at 0.000305 µM, OCI-C5x cells, with rucaparib 10 µM, 100% = cells with rucaparib alone
[20] = at 0.000305 µM, OCI-C5x cells, without rucaparib
[21] = at 0.000305 µM, OCI-P5x cells, with rucaparib 20 µM, 100% = cells with rucaparib alone
[22] = at 0.000305 µM, OCI-P5x cells, without rucaparib
[23] = at 0.00122 µM, OCI-C5x cells, with rucaparib 10 µM, 100% = cells with rucaparib alone
[24] = at 0.00122 µM, OCI-C5x cells, without rucaparib
[25] = at 0.00122 µM, OCI-P5x cells, with rucaparib 20 µM, 100% = cells with rucaparib alone
[26] = at 0.00122 µM, OCI-P5x cells, without rucaparib
[27] = at 0.00488 µM, OCI-C5x cells, with rucaparib 10 µM, 100% = cells with rucaparib alone
[28] = at 0.00488 µM, OCI-C5x cells, without rucaparib
[29] = at 0.00488 µM, OCI-P5x cells, with rucaparib 20 µM, 100% = cells with rucaparib alone
[30] = at 0.00488 µM, OCI-P5x cells, without rucaparib
[31] = at 0.0195 µM, OCI-C5x cells, with rucaparib 10 µM, 100% = cells with rucaparib alone
[32] = at 0.0195 µM, OCI-C5x cells, without rucaparib
[33] = at 0.0195 µM, OCI-P5x cells, with rucaparib 20 µM, 100% = cells with rucaparib alone
[34] = at 0.0195 µM, OCI-P5x cells, without rucaparib
[35] = at 0.0781 µM, OCI-C5x cells, with rucaparib 10 µM, 100% = cells with rucaparib alone
[36] = at 0.0781 µM, OCI-C5x cells, without rucaparib
[37] = at 0.0781 µM, OCI-P5x cells, with rucaparib 20 µM, 100% = cells with rucaparib alone
[38] = at 0.0781 µM, OCI-P5x cells, without rucaparib
[39] = at 0.313 µM, OCI-C5x cells, with rucaparib 10 µM, 100% = cells with rucaparib alone
[40] = at 0.313 µM, OCI-C5x cells, without rucaparib
[41] = at 0.313 µM, OCI-P5x cells, with rucaparib 20 µM, 100% = cells with rucaparib alone
[42] = at 0.313 µM, OCI-P5x cells, without rucaparib
[43] = at 1.25 µM, OCI-C5x cells, with rucaparib 10 µM, 100% = cells with rucaparib alone
[44] = at 1.25 µM, OCI-C5x cells, without rucaparib
[45] = at 1.25 µM, OCI-P5x cells, with rucaparib 20 µM, 100% = cells with rucaparib alone
[46] = at 1.25 µM, OCI-P5x cells, without rucaparib
[47] = at 5 µM, OCI-C5x cells, with rucaparib 10 µM, 100% = cells with rucaparib alone
[48] = at 5 µM, OCI-C5x cells, without rucaparib
[49] = at 5 µM, OCI-P5x cells, with rucaparib 20 µM, 100% = cells with rucaparib alone
[50] = at 5 µM, OCI-P5x cells, without rucaparib

CCOC(=O)[C@H]1O[C@@H]1C(=O)N[C@@H](CC(C)C)C(=O)NCCC(C)C
inactive: outcome [1] | outcome [2] | outcome [3] | outcome [4] | outcome [5] | fold change [6, 13] 0.97
0.856: fold change [6, 14]
4650: cell count [6, 15]
4800: cell count [6, 16]

C[C@H]1[C@H](OC(=O)CCC(=O)O)O[C@@H]2O[C@@]3(C)CC[C@H]4[C@H](C)CC[C@@H]1[C@@]24OO3
inactive: outcome [7]
active: AC50 [1] 3.72 µM | AC50 [2] 14.8 µM | AC50 [3] 3.72 µM | AC50 [4] 13.2 µM

COC[C@H](NC(=O)c1cnc(C)s1)C(=O)N[C@@H](COC)C(=O)N[C@@H](Cc1ccccc1)C(=O)[C@@]1(C)CO1
active: AC50 [1] 0.186 µM | AC50 [2] 0.148 µM | AC50 [3] 0.148 µM | AC50 [7] 0.332 µM

CC(C)c1cnn2c(NCc3ccccc3)cc(NCCCCCCN)nc12
active: AC50 [1] 18.6 µM | AC50 [2] 20.9 µM | AC50 [3] 18.7 µM | AC50 [4] 18.6 µM | AC50 [7] 23.5 µM | AC50 [5] 26.3 µM | IC50 [8] 23.5 µM
0.679: fold change [6, 14]
inactive: fold change [6, 13] 0.98 | z-score [9, 17] -0.424
-0.75: z-score [9, 18]
8080: cell count [6, 16]
7920: cell count [6, 15]

NCC(=O)Nc1ccc(-n2nc(C(F)(F)F)cc2-c2ccc3c(ccc4ccccc43)c2)cc1
0.441: fold change [6, 14]
-0.00325: z-score [9, 18]
active: AC50 [1] 23.5 µM | AC50 [2] 23.5 µM | AC50 [3] 20.9 µM | AC50 [7] 20.9 µM | AC50 [5] 20.9 µM
1800: cell count [6, 16]
2160: cell count [6, 15]
inactive: fold change [6, 13] 1.2 | z-score [9, 17] -0.432

CNC(=O)c1ccc(N2C(=S)N(c3ccc(C#N)c(C(F)(F)F)c3)C(=O)C2(C)C)cc1F
7300: cell count [6, 15]
0.602: z-score [9, 18]
6500: cell count [10]
8360: cell count [6, 16]
active: viability [11, 20] 85.9% | viability [11, 21] 81% | viability [11, 22] 76.7% | viability [11, 24] 93.5% | viability [11, 25] 91.6% | viability [11, 26] 82% | viability [11, 28] 91.5% | viability [11, 29] 90.9% | viability [11, 30] 85% | viability [11, 32] 95.6% | viability [11, 33] 92.4% | viability [11, 34] 87.7% | viability [11, 37] 94.7% | viability [11, 38] 85.3% | viability [11, 40] 96.4% | viability [11, 42] 94.4% | viability [11, 46] 95.6% | viability [11, 49] 97.6% | viability [11, 50] 93.9%
0.472: SSMD [10]
inactive: outcome [1] | outcome [2] | outcome [3] | outcome [4] | outcome [7] | outcome [5] | outcome [8] | fold change [6, 13] 0.873 | plate-normalised HSF1 focus index [10] 1.02 | z-score [9, 17] -0.357 | viability [11, 19] 110% | viability [11, 23] 110% | viability [11, 27] 110% | viability [11, 31] 113% | viability [11, 35] 108% | viability [11, 36] 102% | viability [11, 39] 108% | viability [11, 41] 102% | viability [11, 43] 117% | viability [11, 44] 104% | viability [11, 45] 102% | viability [11, 47] 127% | viability [11, 48] 108%
1.28: fold change [6, 14]

O=C1NCCc2[nH]c(-c3ccncc3)cc21
0.743: fold change [6, 14]
active: AC50 [1] 3.72 µM | AC50 [2] 3.32 µM | AC50 [3] 2.64 µM | AC50 [4] 2.09 µM | AC50 [5] 3.32 µM | IC50 [8] 5.25 µM
2160: cell count [6, 16]
inactive: outcome [7] | fold change [6, 13] 1.04 | z-score [9, 17] 0.826
-3.11: z-score [9, 18]
2250: cell count [6, 15]

CN(C)CCCN=c1c2ccccc2n(C)c2[nH]c(=O)n(C)c(=O)c12
6580: cell count [10]
inactive: plate-normalised HSF1 focus index [10] 0.997
-0.045: SSMD [10]
active: AC50 [1] 29.5 µM | AC50 [2] 8.33 µM | AC50 [3] 14.8 µM | AC50 [12] 26.3 µM

CC(C)C[C@H](NC(=O)CNC(=O)c1cc(Cl)ccc1Cl)B1OC(=O)CC(CC(=O)O)(C(=O)O)O1 (some centres not stated)
2.92: SSMD [10]
active: AC50 [1] 0.209 µM | AC50 [2] 0.132 µM | AC50 [3] 0.0662 µM | AC50 [4] 0.0833 µM | AC50 [5] 0.235 µM | IC50 [8] 0.132 µM | viability [11, 33] 97.5% | viability [11, 39] 25% | viability [11, 40] 16.8% | viability [11, 41] 12.3% | viability [11, 42] 3.86% | viability [11, 43] 6.01% | viability [11, 44] 5.13% | viability [11, 45] 2.61% | viability [11, 46] 1.15% | viability [11, 47] 1.84% | viability [11, 48] 1.81% | viability [11, 49] 1.46% | viability [11, 50] 0.836%
inactive: plate-normalised HSF1 focus index [10] 1.18 | viability [11, 19] 104% | viability [11, 20] 124% | viability [11, 21] 111% | viability [11, 22] 113% | viability [11, 23] 107% | viability [11, 24] 123% | viability [11, 25] 111% | viability [11, 26] 110% | viability [11, 27] 100% | viability [11, 28] 122% | viability [11, 29] 112% | viability [11, 30] 110% | viability [11, 31] 107% | viability [11, 32] 119% | viability [11, 34] 104% | viability [11, 35] 101% | viability [11, 36] 118% | viability [11, 37] 103% | viability [11, 38] 100%
7560: cell count [10]

O=C1NC(=O)C(c2cnc3ccccn23)=C1c1cn2c3c(cccc13)CN(C(=O)N1CCOCC1)CC2
inactive: outcome [2]
active: AC50 [1] 1.05 µM | AC50 [3] 0.00833 µM | AC50 [4] 11.8 µM | AC50 [5] 18.6 µM | IC50 [8] 18.6 µM
